Measurements from paper PMC11995724, “Antibiotic target discovery by integrated phenotypic and activity-based profiling of electrophilic fragments” (Cell chemical biology, 2025).
About 110 (3.4%) of roughly 3,200 compounds showed an effect of 50% or more. For the sample, strong results were picked, then their nearest neighbours and some compounds at random.

Tested on: T1, V. cholerae SAD30
T1 construct: SAD30
Design: species or system S. aureus MSSA476 (TSB) or V. cholerae SAD30 (LB); 384-well bacterial growth screen at 25 uM, OD600 relative to DMSO control
Conditions: relative growth, OD600, LB; 25 µM; inhibitor

Compound | % of control remaining
CCn1cc(NC(=O)CCl)cn1.Cl [6-I15, 2-chloro-N-(1-ethyl-1H-pyrazol-4-yl)acetamide hydrochloride] | 98.4359%
C=CC(=O)N1CCC(C(=O)NCCC2(O)CCCOC2)CC1 (centres unmarked) [2-B04, N-[2-(3-hydroxyoxan-3-yl)ethyl]-1-(prop-2-enoyl)piperidine-4-carboxamide] | 101.004%
NC(=O)COc1ccc(C(=O)CCl)cc1 [10-M07, 2-[4-(2-chloroacetyl)phenoxy]acetamide] | 49.25%
CC(Cl)C(=O)NCc1ccon1 (centres unmarked) [7-I13, 2-chloro-N-[(1,2-oxazol-3-yl)methyl]propanamide] | 79.9604%
Cc1cc(NC(=O)CCl)n(-c2ccccc2)n1 [4-G05, 2-chloro-N-(3-methyl-1-phenyl-1H-pyrazol-5-yl)acetamide] | 102.825%
C=CC(=O)NCCn1cc(Cl)c(C(F)(F)F)n1 [2-F03, N-{2-[4-chloro-3-(trifluoromethyl)-1H-pyrazol-1-yl]ethyl}prop-2-enamide] | 108.106%
Cc1cc(C(=O)CCl)c(C)n1CC(N)=O [10-O16, 2-[3-(2-chloroacetyl)-2,5-dimethyl-1H-pyrrol-1-yl]acetamide] | 94.6035%
C=CC(=O)NCCc1nc(C)cs1 [2-D05, N-[2-(4-methyl-1,3-thiazol-2-yl)ethyl]prop-2-enamide] | 94.8278%
O=C(CCl)NCCc1cccc2c1Oc1ccccc1O2 [7-J18, 2-chloro-N-[2-(oxanthren-1-yl)ethyl]acetamide] | 77.317%
CC(C)Oc1ccc2[nH]cc(C(=O)CCl)c2c1 [10-E03, 2-chloro-1-[5-(propan-2-yloxy)-1H-indol-3-yl]ethan-1-one] | 105.669%
O=C(CCl)Nc1c(Cl)cc(Cl)cc1Cl [5-B16, 2-chloro-N-(2,4,6-trichlorophenyl)acetamide] | 98.3503%
C=CC(=O)Nc1cc(C)nn1-c1ccccc1F [2-C15, N-[1-(2-fluorophenyl)-3-methyl-1H-pyrazol-5-yl]prop-2-enamide] | 95.1365%
Cc1cc(C(=O)CCl)c(C)n1-c1cccc([N+](=O)[O-])c1 [10-B16, 2-chloro-1-[2,5-dimethyl-1-(3-nitrophenyl)-1H-pyrrol-3-yl]ethan-1-one] | 67.329%
C=CC(=O)N1CCC(C(=O)NCCc2c(C)n[nH]c2C)CC1 [2-D04, N-[2-(3,5-dimethyl-1H-pyrazol-4-yl)ethyl]-1-(prop-2-enoyl)piperidine-4-carboxamide] | 106.099%
Cc1cc(-n2c(C)cc(C(=O)CCl)c2C)no1 [10-C18, 2-chloro-1-[2,5-dimethyl-1-(5-methyl-1,2-oxazol-3-yl)-1H-pyrrol-3-yl]ethan-1-one] | 106.137%
Cc1n[nH]c(C)c1C=C(C#N)C(=O)Nc1cc(Cl)cc(Cl)c1 [8-M08, 2-cyano-N-(3,5-dichlorophenyl)-3-(3,5-dimethyl-1H-pyrazol-4-yl)prop-2-enamide] | 68.3209%

Compound | % of control remaining
Cc1ccccc1N1C(=O)C=CC1=O [10-J13, 1-(2-methylphenyl)-2,5-dihydro-1H-pyrrole-2,5-dione] | 23.0664%
COc1ccc(OC)c(NC(=O)CCl)c1 [6-O04, 2-chloro-N-(2,5-dimethoxyphenyl)acetamide] | 96.0091%
N#CC(=Cc1cccc2ccccc12)C(=O)NC1CC1 [9-O03, 2-cyano-N-cyclopropyl-3-(naphthalen-1-yl)prop-2-enamide] | 97.2808%
O=C1C=CC(=O)N1CCCCO [10-K07, 1-(4-hydroxybutyl)-2,5-dihydro-1H-pyrrole-2,5-dione] | 17.4557%
Cl.O=C(CCl)Nc1ccccn1 [5-B14, 2-chloro-N-(pyridin-2-yl)acetamide hydrochloride] | 98.0141%
O=C(CCl)N1CCN(S(=O)(=O)c2cccc([N+](=O)[O-])c2)CC1 [4-C19, 2-chloro-1-[4-(3-nitrobenzenesulfonyl)piperazin-1-yl]ethan-1-one] | 91.0934%
Cc1coc(C)c1C(=O)CCl [10-M11, 2-chloro-1-(2,4-dimethylfuran-3-yl)ethan-1-one] | 109.41%
C=CC(=O)NC1(c2nc(C3CC3)cc(=O)[nH]2)CCCCC1 [3-H13, N-[1-(4-cyclopropyl-6-oxo-1,6-dihydropyrimidin-2-yl)cyclohexyl]prop-2-enamide] | 88.7374%
O=C(CCl)Cc1c(F)cccc1F [10-O15, 1-chloro-3-(2,6-difluorophenyl)propan-2-one] | 99.7467%
O=C(CCl)NCC(F)(F)c1cccnc1 [6-C21, 2-chloro-N-[2,2-difluoro-2-(pyridin-3-yl)ethyl]acetamide] | 97.8292%
C=CC(=O)N1CCC(C(=O)N2CCC[C@H]2c2ncn[nH]2)CC1 [2-D12, 1-{4-[(2S)-2-(1H-1,2,4-triazol-5-yl)pyrrolidine-1-carbonyl]piperidin-1-yl}prop-2-en-1-one] | 91.1223%
O=C(CCl)Nc1cc2c(cc1[N+](=O)[O-])OCCCO2 [4-O05, 2-chloro-N-(8-nitro-3,4-dihydro-2H-1,5-benzodioxepin-7-yl)acetamide] | 108.001%
COCc1ncc2c(n1)CC1CCC2N1C(=O)C(C)Cl (centres unmarked) [7-M20, 2-chloro-1-[5-(methoxymethyl)-4,6,12-triazatricyclo[7.2.1.0,2,7]dodeca-2,4,6-trien-12-yl]propan-1-one] | 81.4142%
CC(Cl)C(=O)N1CCN(Cc2ccc3ccccc3n2)CC1 (centres unmarked) [7-A15, 2-chloro-1-{4-[(quinolin-2-yl)methyl]piperazin-1-yl}propan-1-one] | 80.0925%
Cc1cccc(-n2c(C)cc(C(=O)CCl)c2C)c1 [10-A22, 2-chloro-1-[2,5-dimethyl-1-(3-methylphenyl)-1H-pyrrol-3-yl]ethan-1-one] | 108.163%
C=CC(=O)Nc1c(OC)nc(Cl)nc1OC [1-B14, N-(2-chloro-4,6-dimethoxypyrimidin-5-yl)prop-2-enamide] | 48.0864%
